Assay results as given in PubChem BioAssay (Tox21).
Where “and” joins values, the source holds several entries; their conditions need not be identical. Equal entries are not always repeated. Inconclusive results are not listed. A call without a number means that no potency is given here. Some compounds were tested as several samples or in several runs, with calls that do not always agree. Calls of active or inactive are those of the source. Unless noted, the call rests on the fitted dose curve; in most records, active means well fitted curve in the direction sought with a large enough effect in the repeat runs; inconclusive means weak or mixed curves; inactive means no such curve, though single readings can be large; an effect the other way counts as inactive or inconclusive.

Key:
[1] = qHTS assay to identify small molecule agonists of the RXR signaling pathway - cell viability counter screen (AID 1159529); further: nearly all actives have a fitted effect of over 50% in size; further: potency means the concentration at half of the fitted maximal effect
In short: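 Same-well viability check after the LiveBLAzer FRET read: CellTiter-Glo added, luminescence measured after 30 min at room temperature. Reporter HEK 293T cells had been treated with compounds for 16 hr following a 5 hr preincubation.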

[2] = qHTS assay to identify small molecule antagonists of the retinoid acid receptor (RAR) signaling pathway - cell viability counter screen (AID 1159551); further: nearly all actives have a fitted effect of over 35% in size
In short: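 Cells (C3RL4) are plated, incubated overnight, dosed with compound in DMSO, then given retinol at 1 uM final. After 6 h at 37 C, CellTiter-Glo is added and luminescence read following 30 min at room temperature.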

[3] = target: Nuclear receptor subfamily 1 group I member 3 (Homo sapiens) (UniProt Q14994); test: qHTS assay to identify small molecule agonists of the constitutive androstane receptor (CAR) signaling pathway (AID 1224839); further: nearly all actives have a fitted effect of over 15% in size; further: potency means the concentration at half of the fitted maximal effect
Chain of Nuclear receptor subfamily 1 group I member 3 (Homo sapiens) (Q14994 whole entry, looked up): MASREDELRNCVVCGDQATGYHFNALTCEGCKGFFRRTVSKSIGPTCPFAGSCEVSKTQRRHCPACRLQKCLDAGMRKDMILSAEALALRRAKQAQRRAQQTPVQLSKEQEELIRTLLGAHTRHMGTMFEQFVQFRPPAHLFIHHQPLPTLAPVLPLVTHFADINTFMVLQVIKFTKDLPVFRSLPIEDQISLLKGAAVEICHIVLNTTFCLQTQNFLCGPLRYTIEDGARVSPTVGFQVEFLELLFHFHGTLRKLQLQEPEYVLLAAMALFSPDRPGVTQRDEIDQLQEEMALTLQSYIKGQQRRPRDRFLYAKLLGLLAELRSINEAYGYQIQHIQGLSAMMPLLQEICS
In short: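 In this screen, CAR-driven CYP2B6 promoter activity is measured by luminescence in HepG2-CYP2B6-hCAR cells after 24 h with test compounds and 0.75 uM PK11195 (final concentration).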

[4] = qHTS assay to identify small molecule agonists of the hypoxia (HIF-1) signaling pathway - cell viability counter screen (AID 1224844; calls by dose curve; further: nearly all actives have a fitted effect of over 50% in size; further: potency means the concentration at half of the fitted maximal effect)
In short: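 Cytotoxicity was measured in parallel with the HRE-driven beta-lactamase readout: after 17 hrs of compound exposure at 37C, HRE-bla ME-180 cells received CellTiter-Glo and luminescence was recorded 30 min later.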

[5] = qHTS RealTime-Glo MT Cell Viability Assay in HEK293 cells - 16 hour (AID 1224872); further: nearly all actives have a fitted effect of over 50% in size; further: potency means the concentration at half of the fitted maximal effect
In short: (§1)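 Nonlytic real-time viability readout: viable cells convert prosubstrate to NanoLuc substrate, giving luminescence proportional to live cell number. HEK293, 600 cells/well, compound added after 5 h, continuous culture at 37 C.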

[6] = qHTS RealTime-Glo MT Cell Viability Assay in HEK293 cells - 24 hour (AID 1224886); further: nearly all actives have a fitted effect of over 50% in size; further: potency means the concentration at half of the fitted maximal effect
In short: as §1

[7] = qHTS assay to identify small molecule antagonists of the estrogen receptor beta (ER-beta) signaling pathway - cell viability counter screen (AID 1259382); further: nearly all actives have a fitted effect of over 55% in size; further: potency means the concentration at half of the fitted maximal effect
In short: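 Cytotoxicity counter screen multiplexed with the beta-lactamase antagonist assay: GripTite HEK293T ER-beta-bla cells were treated 16 hr with test chemicals in the presence of 1nM 17-beta-estradiol, and viability was measured by CellTiter-Glo.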

[8] = target: Thyrotropin-releasing hormone receptor (Homo sapiens) (UniProt P34981); test: qHTS assay to identify small molecule agonists of the thyrotropin-releasing hormone receptor (TRHR) signaling pathway (AID 1346891; calls by dose curve;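 further: HEK293 cells expressing TRHR with calcium dye readout; series mostly up to about 58 µM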)
Chain of Thyrotropin-releasing hormone receptor (Homo sapiens) (P34981 whole entry, looked up): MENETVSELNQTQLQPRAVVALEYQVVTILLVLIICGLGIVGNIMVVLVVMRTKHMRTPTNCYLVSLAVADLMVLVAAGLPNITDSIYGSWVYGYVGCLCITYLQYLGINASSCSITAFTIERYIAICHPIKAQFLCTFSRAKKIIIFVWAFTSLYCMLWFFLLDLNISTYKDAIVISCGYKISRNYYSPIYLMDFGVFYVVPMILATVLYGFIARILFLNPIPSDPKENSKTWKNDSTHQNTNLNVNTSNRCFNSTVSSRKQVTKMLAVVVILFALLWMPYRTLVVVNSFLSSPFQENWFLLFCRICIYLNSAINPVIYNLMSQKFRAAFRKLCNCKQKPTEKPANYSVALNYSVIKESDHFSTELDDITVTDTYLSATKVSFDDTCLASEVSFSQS
In short: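 Overnight-plated (18 h, 37 °C, 5% CO2) TRHR-Hek293 cells; 2 h calcium dye at 37 °C; compound in DMSO; 3-min kinetic fluorescence read.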

[9] = target: Nuclear receptor subfamily 1 group I member 2 (Homo sapiens) (UniProt O75469); test: Human pregnane X receptor (PXR) small molecule agonists, qHTS assay (AID 1346982); further: nearly all actives have a fitted effect of over 35% in size; further: potency means the concentration at half of the fitted maximal effect
Chain of Nuclear receptor subfamily 1 group I member 2 (Homo sapiens) (O75469 whole entry, looked up): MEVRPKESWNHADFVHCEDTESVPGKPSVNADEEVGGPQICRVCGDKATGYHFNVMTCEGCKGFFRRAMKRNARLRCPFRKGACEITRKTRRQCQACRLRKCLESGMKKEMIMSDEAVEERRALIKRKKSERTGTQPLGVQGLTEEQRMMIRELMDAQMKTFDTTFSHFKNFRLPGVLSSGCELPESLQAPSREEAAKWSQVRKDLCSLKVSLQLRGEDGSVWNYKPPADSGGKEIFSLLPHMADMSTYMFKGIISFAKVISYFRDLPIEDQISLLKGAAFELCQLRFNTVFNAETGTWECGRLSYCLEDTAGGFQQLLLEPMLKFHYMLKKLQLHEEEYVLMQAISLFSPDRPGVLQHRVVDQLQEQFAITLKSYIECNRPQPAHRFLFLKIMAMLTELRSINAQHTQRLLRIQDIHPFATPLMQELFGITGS
In short: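 Cells: HepG2 stably carrying PXR-Luc. Medium held 5% charcoal-stripped FBS. Compounds in DMSO added after 5 hr plating, incubated 24 hr, then luminescence quantified with ONE-Glo.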

[10] = target: Cytochrome P450 3A4 (Homo sapiens) (UniProt P08684); test: Cytochrome P450 Family 3 Subfamily A Member 4 (CYP3A4) small molecule antagonists: luciferase reporter qHTS assay (AID 1671201); further: nearly all actives have a fitted effect of over 50% in size; further: potency means the concentration at half of the fitted maximal effect
Chain of Cytochrome P450 3A4 (Homo sapiens) (P08684 whole entry, looked up): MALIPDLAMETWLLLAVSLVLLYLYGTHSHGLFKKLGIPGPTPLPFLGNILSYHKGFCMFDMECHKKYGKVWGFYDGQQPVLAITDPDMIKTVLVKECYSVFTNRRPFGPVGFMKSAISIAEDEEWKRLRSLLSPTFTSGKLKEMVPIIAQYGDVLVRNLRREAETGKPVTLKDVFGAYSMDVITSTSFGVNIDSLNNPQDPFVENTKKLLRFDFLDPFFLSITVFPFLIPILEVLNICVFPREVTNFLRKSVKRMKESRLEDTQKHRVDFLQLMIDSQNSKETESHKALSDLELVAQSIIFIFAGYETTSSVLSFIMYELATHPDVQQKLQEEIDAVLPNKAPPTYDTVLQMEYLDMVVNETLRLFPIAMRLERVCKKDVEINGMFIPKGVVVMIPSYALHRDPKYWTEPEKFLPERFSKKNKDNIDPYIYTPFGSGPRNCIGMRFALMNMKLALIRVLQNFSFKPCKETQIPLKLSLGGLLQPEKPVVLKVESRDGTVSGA
In short: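 Room-temperature assay throughout: 10 min compound–enzyme/substrate preincubation, 1 h reaction after NADPH regeneration solution, 20 min detection. Luciferin formed from proluciferin substrate is quantified by luminescence.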

[11] = qHTS RealTime-Glo MT Cell Viability Assay in HepG2 cells - 8 hour (AID 1224873); further: nearly all actives have a fitted effect of over 55% in size
In short: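 HepG2 cells (600/well) mixed with RealTime-Glo MT reagent, settled 5 h at 37 C/5% CO2 before compound addition. Nonlytic NanoLuc luminescence from viable-cell prosubstrate reduction read repeatedly during 40 h treatment at 37 C.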

[12] = A CellTox Green Cytotoxicity Assay to monitor cytotoxicity in HEK293 cells - 32 hour (AID 1224881); further: nearly all actives have a fitted effect of over 40% in size; further: potency means the concentration at half of the fitted maximal effect
In short: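 Cells (HEK293, 600/well) and dye reagent are dispensed together. After 5 h at 37 C, 23 nL compound is pinned in. Plates stay at 37 C for 40 h with fluorescence read at 0h, 8h, 16h, 24h, 32h and 40h.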

[13] = Caspase-3/7 induction in CHO-K1 cells by small molecules, qHTS cell viability counter screen (AID 1346979); further: nearly all actives have a fitted effect of over 35% in size; further: potency means the concentration at half of the fitted maximal effect
In short: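 Multiplexed with Caspase-Glo 3/7 in CHO-K1 cells, this counter screen added CellTiter-Fluor after 16hr of compound exposure and recorded fluorescence 1hr later.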

[14] = qHTS assay to test for compound auto fluorescence at 590 nm (red) in HepG2 cells (AID 720674)
In short: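 HepG2 cells, 2,000 per well in MEM with 10% FBS, attached overnight at 37 C, then got 23 nL compound or DMSO. After 1 hr at 37 C, 5% CO2, red fluorescence was read at 540/590 nm against Rose Bengal sodium as reference.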

[15] = qHTS assay to test for compound auto fluorescence at 460 nm (blue) in HEK293 cells (AID 720678)
In short: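 Blue read-out at excitation 405 nm and emission 460 nm follows overnight compound exposure of HEK293 cells at 37C in 5% CO2. Activity is given as auto fluorescence equivalency to triamterene.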

[16] = qHTS assay for identifying genotoxic compounds that show differential cytotoxicity against isogenic chicken DT40 cell lines with known DNA damage response pathways - Rad54/Ku70 mutant cell line (AID 743015); further: potency means the concentration at half of the fitted maximal effect; nearly all actives have a fitted effect of over 60% in size
[17] = target: Aryl hydrocarbon receptor (Homo sapiens) (UniProt P35869); test: qHTS assay to identify small molecule that activate the aryl hydrocarbon receptor (AhR) signaling pathway (AID 743085); further: nearly all actives have a fitted effect of over 15% in size; further: potency means the concentration at half of the fitted maximal effect
Chain of Aryl hydrocarbon receptor (Homo sapiens) (P35869 whole entry, looked up): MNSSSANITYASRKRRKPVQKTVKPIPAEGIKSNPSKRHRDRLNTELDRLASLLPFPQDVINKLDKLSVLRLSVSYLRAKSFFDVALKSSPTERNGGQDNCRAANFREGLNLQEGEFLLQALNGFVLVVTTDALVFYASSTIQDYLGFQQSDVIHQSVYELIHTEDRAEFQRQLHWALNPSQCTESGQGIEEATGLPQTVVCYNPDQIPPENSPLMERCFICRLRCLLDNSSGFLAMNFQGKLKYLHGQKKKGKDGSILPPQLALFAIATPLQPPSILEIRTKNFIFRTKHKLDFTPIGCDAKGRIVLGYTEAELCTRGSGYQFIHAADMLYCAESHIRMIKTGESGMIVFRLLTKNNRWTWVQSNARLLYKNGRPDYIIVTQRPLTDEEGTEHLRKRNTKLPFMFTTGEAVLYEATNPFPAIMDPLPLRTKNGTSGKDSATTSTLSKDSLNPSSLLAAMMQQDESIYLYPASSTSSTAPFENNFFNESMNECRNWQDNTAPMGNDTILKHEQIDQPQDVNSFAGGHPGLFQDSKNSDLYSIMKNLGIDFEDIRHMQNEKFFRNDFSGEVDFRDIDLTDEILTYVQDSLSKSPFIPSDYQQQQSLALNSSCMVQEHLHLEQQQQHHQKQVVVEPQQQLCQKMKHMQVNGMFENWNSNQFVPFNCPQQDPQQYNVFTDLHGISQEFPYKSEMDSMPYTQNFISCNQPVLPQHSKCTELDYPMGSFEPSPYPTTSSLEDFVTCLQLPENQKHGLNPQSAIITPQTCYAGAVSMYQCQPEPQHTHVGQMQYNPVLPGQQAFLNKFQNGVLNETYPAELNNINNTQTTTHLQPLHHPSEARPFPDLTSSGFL
In short: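 24 h compound exposure, 37C, HepG2-derived HG2L7.5c1 cells with DRE-responsive luciferase. Readouts: fluorescence viability, then luminescence at room temperature after 30 min.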

[18] = qHTS assay to identify small molecule agonists of the androgen receptor (AR) signaling pathway in the presence of an antagonist - cell viability counter screen (AID 1259379); further: nearly all actives have a fitted effect of over 25% in size; further: potency means the concentration at half of the fitted maximal effect
In short: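 Cytotoxicity is assessed by CellTiter-Fluor in MDA-kb2 cells carrying an MMTV-driven luciferase reporter. Cells receive 3.0uM nilutamide plus compounds at 15 concentrations and incubate 16 hr at 37C without CO2 before fluorescence reading.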

[19] = qHTS assay to test for compound auto fluorescence at 535 nm (green) in HEK293 cell free culture (AID 720682)
In short: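 Measurement is a direct plate read of green fluorescence (485 nm in, 535 nm out) after compound addition to serum-supplemented DMEM lacking cells, with fluorescein used to express intensities.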

[20] = qHTS assay to test for compound auto fluorescence at 460 nm (blue) in HepG2 cells (AID 720687)
In short: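 HepG2 cells in MEM with 10% FBS, attached overnight at 37 C, were exposed to compound or DMSO for 1 hr at 37 C, 5% CO2. Blue fluorescence was read at 405/460 nm, with triamterene as reference fluorophore.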

Cc1cc(C)c(C(=O)P(=O)(c2ccccc2)c2ccccc2)c(C)c1
Potency [1]: 49 µM (active)
Potency [2]: inactive
Potency [3]: 15.4 µM (active)
Potency [4]: 43.6 µM (active)
Potency [5]: 43.6 µM (active)
Potency [6]: 38.9 µM (active)
Potency [7]: 61.1 µM (active)
outcome [8]: inactive
Potency [9]: 9.69 µM (active)
Potency [10]: 5.03 µM (active)

N#Cc1cc([N+](=O)[O-])ccc1N
Potency [1]: inactive
Potency [2]: inactive
Potency [4]: inactive
Potency [5]: inactive
Potency [11]: inactive
Potency [12]: inactive
Potency [6]: inactive
Potency [7]: inactive
outcome [8]: inactive
Potency [13]: 61.1 µM (active)
Potency [9]: inactive
Potency [10]: inactive

CCOC(=O)C(O)(c1ccc(Cl)cc1)c1ccc(Cl)cc1
outcome [14]: inactive
Potency [15]: inactive
Potency [16]: 3.9 µM (active) and 17.2 µM (active)
Potency [17]: 24.6 µM (active)
Potency [1]: 31.2 µM (active) and 43.6 µM (active)
Potency [3]: 55 µM (active) and 54.5 µM (active)
Potency [4]: inactive
Potency [5]: 19.7 µM (active) and 34.7 µM (active)
Potency [11]: inactive
Potency [12]: 44.1 µM (active)
Potency [6]: 22.1 µM (active) and 34.7 µM (active)
Potency [18]: inactive
Potency [7]: inactive
outcome [8]: inactive
Potency [13]: 61.8 µM (active)
Potency [9]: 27.6 µM (active) and inactive
Potency [10]: inactive

COc1cc(OC)c(OC)cc1C=O
Potency [19]: inactive
Potency [20]: inactive
Potency [1]: inactive
Potency [2]: inactive
Potency [3]: inactive
Potency [11]: inactive
Potency [12]: inactive
Potency [6]: inactive
Potency [18]: inactive
outcome [8]: inactive
Potency [9]: inactive

O=C(c1ccc(Cl)cc1)c1ccc(Cl)cc1
Potency [3]: inactive

CN1CSC(=S)N(C)C1
outcome [14]: inactive
Potency [15]: inactive
Potency [19]: inactive
Potency [20]: inactive
Potency [16]: 6.08 µM (active) and 4.84 µM (active)
Potency [17]: inactive
Potency [1]: 10.9 µM (active) and 8.69 µM (active)
Potency [2]: inactive
Potency [3]: inactive
Potency [5]: 15.4 µM (active)
Potency [11]: inactive
Potency [12]: 6.13 µM (active) and 9.75 µM (active)
Potency [6]: 17.3 µM (active) and 24.5 µM (active)
Potency [18]: 27.2 µM (active) and inactive
Potency [7]: 9.64 µM (active) and 8.61 µM (active)
outcome [8]: inactive
Potency [13]: 1.36 µM (active) and 7.67 µM (active)
Potency [9]: 5.43 µM (active)
Potency [10]: inactive

ClC1=C(Cl)[C@]2(Cl)[C@@H]3[C@@H](Cl)[C@H]4O[C@H]4[C@@H]3C1(Cl)C2(Cl)Cl
outcome [14]: inactive
Potency [19]: inactive
Potency [16]: 61.1 µM (active)
Potency [17]: inactive
Potency [1]: 49 µM (active)
Potency [4]: inactive
Potency [5]: 54.9 µM (active)
Potency [12]: 54.9 µM (active)
Potency [18]: inactive
Potency [9]: 30.6 µM (active)

CCN(CC)C(=O)Cl
Potency [1]: inactive
Potency [2]: inactive
Potency [3]: inactive
Potency [4]: inactive
Potency [5]: inactive
Potency [11]: inactive
Potency [12]: inactive
Potency [6]: inactive
Potency [18]: inactive
Potency [7]: inactive
outcome [8]: inactive
Potency [13]: inactive
Potency [9]: inactive
Potency [10]: inactive
